“And” between values parts separate entries of the source, which are not always exact repeats. Identical values can stand only once. A number with no mark means an inactive call. Entries that show only a call come without a potency. The source made the active and inactive calls. Unless noted, the call rests on the fitted dose curve; in most records, active means well fitted curve in the direction sought with a large enough effect in the repeat runs; inconclusive means weak or mixed curves; inactive means flat fitted curve, though single readings scatter.
Tests used:
[1] = qHTS assay to test for compound auto fluorescence at 535 nm (green) in HEK293 cells (AID 720680); further: potency means the concentration at half of the fitted maximal effect
[2] = qHTS assay to test for compound auto fluorescence at 460 nm (blue) in HEK293 cell free culture (AID 720681); further: potency means the concentration at half of the fitted maximal effect
In short: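 Test compounds were pinned into cell-free culture medium (DMEM with 10% FBS) and fluorescence was read directly at Ex/Em 405/460 nm. Signals were expressed as fluorescence equivalents of triamterene, with DMSO vehicle as control.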

[3] = qHTS assay to test for compound auto fluorescence at 535 nm (green) in HEK293 cell free culture (AID 720682); further: potency means the concentration at half of the fitted maximal effect
In short: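 Using fluorescein as calibrant, autofluorescence was quantified at 485/535 nm in cell-free DMEM containing 10% FBS after pintool addition of compound or vehicle.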

[4] = qHTS assay to test for compound auto fluorescence at 590 nm (red) in HEK293 cell free culture (AID 720683); further: potency means the concentration at half of the fitted maximal effect
In short: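 Tox21 10K library compounds were pinned into cell-free DMEM with 10% FBS and fluorescence was read at excitation 540 nm. Activity is expressed as Rose Bengal sodium equivalency.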

[5] = qHTS assay to test for compound auto fluorescence at 590 nm (red) in HepG2 cell free culture (AID 720684)
In short: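 Measured in medium alone (MEM containing 10% FBS) following pintool addition of compound; emission at 590 nm with 540 nm excitation, referenced to Rose Bengal sodium.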

[6] = qHTS assay to test for compound auto fluorescence at 535 nm (green) in HepG2 cell free culture (AID 720686); further: potency means the concentration at half of the fitted maximal effect
[7] = qHTS assay to test for compound auto fluorescence at 460 nm (blue) in HepG2 cells (AID 720687); further: potency means the concentration at half of the fitted maximal effect
In short: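 Cells (2,000/well in MEM with 10% FBS) attached overnight at 37 C, then were exposed to compound or DMSO for 1 hr at 37 C, 5% CO2. Fluorescence read at Ex/Em 405/460 nm, expressed as triamterene-equivalent signal.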

[8] = target: Glucocorticoid receptor (Homo sapiens) (UniProt P04150); experiment: qHTS assay to identify small molecule agonists of the glucocorticoid receptor (GR) signaling pathway (AID 720691; active means well fitted activation curve with a large enough effect in the signal ratio in the repeat runs, not every such curve was filed as active; inconclusive means weak or mixed curves, or effect the other way; inactive means no such curve, though single readings can be large or run the other way; the % refers to the signal ratio; further: potency means the concentration at half of the fitted maximal effect); conditions: GR-bla HeLa, beta-lactamase reporter ratio, 18 h; activation: at 62.4 µM (top of the series)
Sequence of Glucocorticoid receptor (Homo sapiens) (P04150 whole entry, looked up): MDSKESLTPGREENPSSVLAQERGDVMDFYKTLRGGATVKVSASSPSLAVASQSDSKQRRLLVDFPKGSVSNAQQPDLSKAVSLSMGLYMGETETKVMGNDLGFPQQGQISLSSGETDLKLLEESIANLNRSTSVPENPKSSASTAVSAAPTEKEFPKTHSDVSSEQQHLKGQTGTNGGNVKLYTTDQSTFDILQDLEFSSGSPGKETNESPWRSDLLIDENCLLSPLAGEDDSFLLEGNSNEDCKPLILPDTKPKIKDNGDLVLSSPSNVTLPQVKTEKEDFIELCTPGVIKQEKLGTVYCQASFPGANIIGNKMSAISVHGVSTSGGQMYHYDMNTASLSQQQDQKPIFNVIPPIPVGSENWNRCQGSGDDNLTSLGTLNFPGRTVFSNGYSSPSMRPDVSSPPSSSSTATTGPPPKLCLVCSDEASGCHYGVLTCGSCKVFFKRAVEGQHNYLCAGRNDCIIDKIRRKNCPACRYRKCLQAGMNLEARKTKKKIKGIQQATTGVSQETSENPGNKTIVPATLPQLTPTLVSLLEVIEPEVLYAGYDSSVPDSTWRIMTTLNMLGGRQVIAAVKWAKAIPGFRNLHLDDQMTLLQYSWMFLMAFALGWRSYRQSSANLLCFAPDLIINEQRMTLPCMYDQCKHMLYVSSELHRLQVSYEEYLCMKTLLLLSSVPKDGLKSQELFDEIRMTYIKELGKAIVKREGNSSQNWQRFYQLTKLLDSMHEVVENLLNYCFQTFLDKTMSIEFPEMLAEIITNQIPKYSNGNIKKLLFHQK
In short: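 GR-bla HeLa cells (beta-lactamase reporter under glucocorticoid response element) were plated 4 h at 37 C/5% CO2, given compounds in DMSO, and incubated 18 h at 37 C. LiveBLAzer B/G FRET substrate was added for 2 h at room temperature, then fluorescence intensity read.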

[9] = target: Glucocorticoid receptor (Homo sapiens) (UniProt P04150); experiment: qHTS assay to identify small molecule antagonists of the glucocorticoid receptor (GR) signaling pathway (AID 720692; active means well fitted inhibition curve with a large enough effect in the signal ratio in the repeat runs, not every such curve was filed as active; inconclusive means weak or mixed curves, or effect the other way; inactive means no such curve, though single readings can be large or run the other way; the % refers to the signal ratio; further: potency means the concentration at half of the fitted maximal effect)
In short: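 GR-bla HeLa cells (beta-lactamase reporter under glucocorticoid response element) were pre-plated 4 h at 37 C, treated with compounds plus 5 nM dexamethasone (final) for 18 h, then read by LiveBLAzer B/G FRET fluorescence after 2 h.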

[10] = qHTS assay to test for compound auto fluorescence at 460 nm (blue) in HepG2 cell free culture (AID 720685); further: potency means the concentration at half of the fitted maximal effect
In short: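 Compound (23 nL) or DMSO pinned into cell-free MEM with 10% FBS; blue fluorescence read at 405/460 nm excitation/emission, expressed as auto-fluorescence equivalency to triamterene.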
Tags describe the fitted curve by direction and shape or compound fluorescence and quenching.

| Structure (SMILES) | Potency [1] | Potency [2] | Potency [3] | Potency [4] | Potency [5] | Potency [6] | Potency [7] | Potency [8] | Potency [9] | Potency [10] | activation [8] |
| --- | --- | --- | --- | --- | --- | --- | --- | --- | --- | --- | --- |
| CCCCCCCCCCCCCCNCCO | inactive | inactive | inactive | inactive | inactive | inactive | inactive | – | – | – | – |
| CCC(=O)OCCc1ccccc1 | inactive | inactive | inactive | inactive | inactive | inactive | inactive | inactive | inactive | – | – |
| COc1ccccc1OCCNCC(O)COc1cccc2[nH]c3ccccc3c12 (configuration not stated) | inactive | inactive | inactive | inactive | inactive | inactive | inactive | inactive | – | – | – |
| NC(=O)c1ccccc1N | inactive | inactive | inactive | inactive | inactive | inactive | inactive | – | – | – | – |
| C=CC(=O)OCC(O)COc1ccccc1 (configuration not stated) | inactive | inactive | inactive | inactive | inactive | inactive | inactive | – | – | – | – |
| C[n+]1c2cc(N)ccc2cc2ccc(N)cc21 (tested in a mixture with another compound) | 12.6 µM [fluorescent] (active) | 11.2 µM (active) | 12.6 µM [fluorescent] (active) | inactive | inactive | 12.6 µM [fluorescent] (active) | 14.1 µM [fluorescent] (active) | – | – | – | – |
| Nc1ncnc2c1ncn2[C@@H]1O[C@H](COP(=O)(O)O)[C@@H](O)[C@H]1O | inactive | inactive | inactive | inactive | inactive | inactive | inactive | inactive | – | – | – |
| CSc1ccc2c(c1)N(CCC1CCCCN1C)c1ccccc1S2 (configuration not stated) | inactive | inactive | inactive | inactive | inactive | inactive | inactive | – | – | – | – |
| C=CC(=C)CCC=C(C)C | inactive | inactive | inactive | inactive | inactive | inactive | – | – | inactive | inactive | – |
| COCC(=O)O[C@]1(CCN(C)CCCc2nc3ccccc3[nH]2)CCc2cc(F)ccc2[C@@H]1C(C)C | inactive | inactive | inactive | inactive | inactive | inactive | inactive | – | – | – | – |
| CC1=C(/C=C/C(C)=C/C=C/C(C)=C\C=O)C(C)(C)CCC1 | inactive | inactive | inactive | inactive | inactive | inactive | inactive | – | – | – | – |
| C=CCCCCCCC=C | inactive | inactive | inactive | inactive | inactive | inactive | inactive | – | – | – | – |
| C=C(C)C(=O)OCCC[Si](Cl)(Cl)Cl | inactive | inactive | inactive | inactive | inactive | inactive | inactive | inactive | – | – | – |
| CCCOc1sc(C(=O)N2CCC(c3cc(CN)ccc3F)CC2)c(C)c1Br | inactive | inactive | inactive | inactive | inactive | inactive | – | – | – | – | – |
| Cc1nc(Nc2ncc(C(=O)Nc3c(C)cccc3Cl)s2)cc(N2CCN(CCO)CC2)n1 | inactive | inactive | inactive | inactive | inactive | inactive | inactive | – | – | – | – |
| CCCCCCCCCCCCN(CCO)CCO | inactive | inactive | inactive | inactive | – | inactive | – | – | – | inactive | – |

| Structure (SMILES) | Potency [1] | Potency [2] | Potency [3] | Potency [4] | Potency [5] | Potency [6] | Potency [7] | Potency [8] | Potency [9] | Potency [10] | activation [8] |
| --- | --- | --- | --- | --- | --- | --- | --- | --- | --- | --- | --- |
| O=Cc1ccc(F)cc1 | inactive | inactive | inactive | inactive | inactive | inactive | inactive | inactive | inactive | – | – |
| O=C1NCCN1CCN1CCC(c2cn(-c3ccc(F)cc3)c3ccc(Cl)cc23)CC1 | inactive | inactive | inactive | inactive | – | inactive | – | – | – | inactive | – |
| CCCCCCC(C)Nc1ccc(Nc2ccccc2)cc1 (configuration not stated) | inactive | inactive | inactive | inactive | inactive | inactive | inactive | – | 43.6 µM (active) | – | – |
| CC1(C)C(=O)N(Br)C(=O)N1Br | inactive | inactive | inactive | inactive | inactive | inactive | – | inactive | inactive | – | – |
| C[C@H]1O[C@@H](O[C@H]2[C@@H](O)C[C@H](O[C@H]3[C@@H](O)C[C@H](O[C@H]4CC[C@@]5(C)[C@H](CC[C@@H]6[C@@H]5C[C@@H](O)[C@]5(C)[C@@H](C7=CC(=O)OC7)CC[C@]65O)C4)O[C@@H]3C)O[C@@H]2C)C[C@H](O)[C@@H]1O | inactive | inactive | inactive | inactive | inactive | inactive | inactive | inactive | – | – | – |
| O=C(Nc1ccc(Cl)c(Cl)c1)c1cc(Cl)cc(Cl)c1O | inactive | inactive | inactive | inactive | inactive | inactive | inactive | – | – | – | 11.6% [inconclusive] (active) |
| CN1[C@@H]2CC[C@@H]1CC(OC(=O)C(CO)c1ccccc1)C2 (some centres not stated) | inactive | inactive | inactive | inactive | inactive | inactive | inactive | inactive | inactive | – | – |
| Brc1ccccc1-c1ccccc1 | inactive | inactive | inactive | inactive | inactive | inactive | inactive | inactive | – | – | – |
| CCCCCCOc1ccc(O)cc1 | inactive | inactive | inactive | inactive | inactive | inactive | inactive | – | – | – | – |
| CC(NCCC(c1ccccc1)c1ccccc1)c1ccccc1 (configuration not stated) | inactive | inactive | inactive | inactive | inactive | inactive | inactive | – | – | – | – |
| CCN=c1cc2oc3cc(NCC)c(C)cc3c(-c3ccccc3C(=O)OCC)c-2cc1C | 39.8 µM [fluorescent] (active) | inactive | 39.8 µM [fluorescent] (active) | 3.16 µM [fluorescent] (active) and 4.47 µM [fluorescent] (active) | – | 39.8 µM [fluorescent] (active) | inactive | – | – | inactive | – |
| C=CC(C)(CCC=C(C)C)OC(=O)/C=C/c1ccccc1 (configuration not stated) | inactive | inactive | inactive | inactive | – | inactive | inactive | – | – | inactive | – |
| C(=C/c1ccccc1)/c1ccccc1 | inactive | inactive | inactive | inactive | – | inactive | inactive | – | – | inactive | – |
| CCC(C)c1cc([N+](=O)[O-])cc([N+](=O)[O-])c1OC(=O)OC(C)C (configuration not stated) | inactive | inactive | inactive | inactive | – | inactive | – | inactive | – | inactive | – |
| CCCCC(CC)COC(=O)c1ccc(O)cc1 (configuration not stated) | inactive | inactive | inactive | inactive | – | inactive | inactive | – | – | inactive | – |
| Nc1ccc2cc3ccc(N)cc3nc2c1 | 11.2 µM [fluorescent] (active) | 11.2 µM (active) | 11.2 µM [fluorescent] (active) | inactive | – | 11.2 µM [fluorescent] (active) and 7.08 µM [fluorescent] (active) | 12.6 µM [fluorescent] (active) | 6.16 µM (active) | – | 11.2 µM [fluorescent] (active) | – |
